Source: PubChem
Most compounds without a hit are left out; they make up all but 2.4% or so of the library.
PKM2 act: qHTS Assay for Activators of Human Muscle isoform 2 Pyruvate Kinase; Pyruvate kinase PKM (Homo sapiens), P14618; purified PKM2, Kinase-Glo ATP luminescence, activation; response scale: 0% is enzyme alone, no compound; Potency, µM (doses to about 57.5 µM), for inactives: top-dose activation, most hits filed as activators; 0.34% of 260,000 active; note: % is set by controls: 0 for no effect and ±100 for the full control effect; nearly all actives have a fitted effect of over 55% in size
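Purified hPK-M2 (>95% pure) converted ADP (0.1 mM final) to ATP with 0.5 mM PEP in 50 mM imidazole pH7.2, KCl, MgCl2, Tween 20, BSA; 1 h at room temperature. ATP detected by Kinase-Glo luminescence.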
Rango complex inh: qHTS Assay for Inhibitors of Rango (Ran-regulated importin-beta cargo) - Importin beta complex formation; Rango CFP/YFP FRET sensor + importin beta, 45 min; Potency, µM (titrated, usually from 92.2 µM), inactives show at the highest dose inhibition of complex formation; 0.031% of 340,000 active; AID 540263, 2011; calls by dose curve;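 note: 0% = DMSO wells and 100% = buffer wells lacking importin beta; nearly all actives have a fitted effect of over 15% in size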
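Inhibition scored from the CFP 486 nm/YFP 530 nm FRET ratio 45 min after adding 0.125 microM importin beta to 50 nM Rango biosensor preincubated 5 min with compound (room temperature, PBS with DTT, Tween-20, BSA). No-importin wells as positive control.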
Rango release inh: qHTS Assay for Inhibitors of RanGTP induced Rango (Ran-regulated importin-beta cargo) - Importin beta complex dissociation; Biochemical FRET Rango-importin beta, RanGTP-induced dissociation; Potency, µM (titrated, usually from 46.1 µM), without a hit: at the highest dose activity change, negative = inhibition; 0.071% of 340,000 active; calls by dose curve; note: % of control where 0% means no effect; nearly all actives have a fitted effect of over 45% in size
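Rango FRET biosensor (snurportin-1 IBB flanked by N-terminal EYFP and C-terminal CFP10) at 0.1 uM, with 0.25 uM importin beta in PBS, 1mM DTT, 0.02% Tween-20, 0.1% BSA. 0.6 uM Ran, 2mM GTP and 0.2 uM RCC1 were then added for 45 min at room temperature. Inhibition read as loss of FRET rise.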
Tb PGK inh: qHTS Assay to Find Inhibitors of Phosphoglycerate Kinase | Phosphoglycerate kinase, glycosomal (Trypanosoma brucei brucei), P07378 | PGK/GAPDH coupled, Kinase-Glo luminescence, 60 min | 0.043% of 380,000 active | AID 602233, 2012 | Potency, µM (highest dose often 57.5 µM), without a hit: at the top dose activity change, negative = inhibition, most hits filed as inhibitors; note: % is set by controls: 0 for no effect and ±100 for the full control effect; nearly all actives have a fitted effect of over 60% in size
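Recombinant glycosomal PGK reaction used 1,3-bisphosphoglycerate generated in-well by GAPDH (100nM final) in 100mM TEA pH 7.6, 5mM MgCl2, 0.01% Tween-20. After 60 minutes at room temperature, ATP was read by Kinase-Glo Plus luminescence end-point.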
ELG1 DNA repair: qHTS screen for small molecules that inhibit ELG1-dependent DNA repair in human embryonic kidney (HEK293T) cells expressing luciferase-tagged ELG1; Potency, µM (top dose mostly 46.1 µM), inactives show at the top dose activity change, negative = inhibition, actives largely listed as inhibitors; AID 504467, 2011; 2.3% of 330,000 active; HEK293T ELG1-luciferase reporter, luminescence, 16 h; DNA damage induced by 5-fluorouridine; note: % is set by controls: 0 for no effect and ±100 for the full control effect; nearly all actives have a fitted effect of over 55% in size
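In this reporter screen, reduction of luminescence relative to DMSO vehicle indicated activity. Compounds and 5-fluorouridine were added together to 2,000 cells per well, incubated for 16 hr at 37 °C, then developed with ONE-Glo.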
Tb PFK inh: qHTS Assay to Find Inhibitors of T. brucei phosphofructokinase | Potency, µM (top dose mostly 57.5 µM), without a hit: at the highest dose activity, negative = inhibition, most hits filed as inhibitors | T. brucei PFK, ADP-Glo luminescence | 0.17% of 330,000 active | ATP-dependent 6-phosphofructokinase (Trypanosoma brucei brucei), O15648;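 note: 0% = uninhibited 1x PFK enzyme wells and -100% = no-enzyme wells; nearly all actives have a fitted effect of over 60% in size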
Target sequence (O15648 whole entry, looked up): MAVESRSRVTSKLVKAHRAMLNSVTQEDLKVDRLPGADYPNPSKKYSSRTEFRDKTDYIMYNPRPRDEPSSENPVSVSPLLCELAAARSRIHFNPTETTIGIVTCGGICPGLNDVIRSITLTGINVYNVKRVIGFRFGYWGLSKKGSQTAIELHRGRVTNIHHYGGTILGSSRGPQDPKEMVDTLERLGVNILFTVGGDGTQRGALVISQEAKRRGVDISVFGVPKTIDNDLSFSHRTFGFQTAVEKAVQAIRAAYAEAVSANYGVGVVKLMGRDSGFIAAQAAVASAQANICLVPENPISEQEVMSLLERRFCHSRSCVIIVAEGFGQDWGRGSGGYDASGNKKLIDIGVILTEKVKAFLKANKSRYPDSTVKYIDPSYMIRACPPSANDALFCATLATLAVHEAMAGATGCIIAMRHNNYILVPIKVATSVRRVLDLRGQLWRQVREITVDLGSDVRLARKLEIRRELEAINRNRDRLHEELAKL
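Luminescent ADP detection (ADP-Glo, two-step: ATP depletion then ADP-to-ATP conversion for luciferase) reported PFK activity after 45 min room-temperature reaction of 1.25 nM enzyme with 0.5 mM F6P and 0.1 mM ATP at pH 8.0.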
ELG1 FLuc counter: qHTS screen for small molecules that inhibit ELG1-dependent DNA repair: Hit Confirmation in Cell-Based Luciferin Assay | shares compounds with ELG1 DNA repair | cell-free firefly luciferase luminescence counter-screen, ViewLux | Potency, µM (doses to about 46.1 µM), for inactives: at the highest dose activity change, negative = inhibition, actives largely listed as inhibitors | 3% of 350 active | AID 624247, 2012; note: % is set by controls: 0 for no effect and ±100 for the full control effect
ELG1 Luc conf: HTS assay for small molecules that inhibit ELG1-dependent DNA repair in human embryonic kidney (HEK293T) cells expressing luciferase-tagged ELG1: Hit Confirmation; shares compounds with ELG1 DNA repair; HEK293T ELG1-luciferase levels, luminescence; cells co-treated with 5-fluorouridine; 68% of 670 active; Potency, µM (highest dose often 46.1 µM), for inactives: top-dose activity change, negative = inhibition, actives largely listed as inhibitors; note: % is set by controls: 0 for no effect and ±100 for the full control effect; nearly all actives have a fitted effect of over 55% in size
ELG1 MMS Luc: MMS-stimulated human ELG1 repair inhibition, confirmed | shares compounds with ELG1 DNA repair | HEK293T luciferase-tagged ELG1 level, MMS stimulated | Potency, µM (doses to about 46.1 µM), inactives show at the top dose activity change, negative = inhibition, actives largely listed as inhibitors | 53% of 670 active | AID 624249; note: % is set by controls: 0 for no effect and ±100 for the full control effect; nearly all actives have a fitted effect of over 60% in size
ELG1 5-FU: qHTS screen for small molecules that inhibit ELG1-dependent DNA repair: Hit Confirmation with 5FU Viability; Potency, µM (doses to about 46.1 µM), for the others: at the highest dose activity change, negative = viability loss, actives largely listed as cytotoxic; AID 624250, 2012; 670 tested, under 10 active; shares compounds with ELG1 DNA repair; cell viability with 5-FU, ELG1-dependent repair;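 note: ELG1-luc HEK293T cells cotreated with 5-fluorouridine at 10 µM final; viability measured 16 h after compound addition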
ELG1 MMS viab: qHTS screen for small molecules that inhibit ELG1-dependent DNA repair: Hit Confirmation with MMS Viability. 33% of 670 active. shares compounds with ELG1 DNA repair. Potency, µM (series often up to 46.1 µM), for inactives: at the top dose activity change, negative = viability loss, usual class: cytotoxic. Cell viability with MMS, ELG1-dependent DNA repair;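 note: ELG1-luc HEK293T cells co-treated with 10 µM MMS; viability read 16 h after compound addition; % is set by controls: 0 for no effect and ±100 for the full control effect; nearly all actives have a fitted effect of over 60% in size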
Cell viab unstim: qHTS screen for small molecules that inhibit ELG1-dependent DNA repair: Hit Confirmation with Unstimulated Viability Assay; shares compounds with ELG1 DNA repair; cell viability counter-screen, unstimulated, luminescence; Potency, µM (titrated, usually from 45.9 µM), for the others: at the top dose activity change, negative = loss of viability, actives largely listed as cytotoxic; 8% of 900 active;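 note: compound exposure lasted 16 hours before reading; % is set by controls: 0 for no effect and ±100 for the full control effect; nearly all actives have a fitted effect of over 55% in size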
FLuc biochem: qHTS screen for small molecules that inhibit ELG1-dependent DNA repair: Hit Confirmation in Biochemical Luciferin Assay | shares compounds with ELG1 DNA repair | purified firefly luciferase, luminescence counter-screen | Potency, µM (series often up to 57.5 µM), for inactives: top-dose activity, negative = inhibition, actives largely listed as inhibitors | 10% of 350 active | AID 624253, 2012; note: % is set by controls: 0 for no effect and ±100 for the full control effect
Starred values were filed as active, the others as inactive; i = inactive; ? = inconclusive; · = no result given; [ ] = dose if it differs, or a comment. Unless noted, calls come from the whole dose curve; as a rule, active = well fitted curve in the direction sought with a large enough effect; inconclusive = small, poorly fitted or top-dose-only effect, or another doubt; inactive = no such curve, though single readings can be large; an effect the other way counts as inactive or inconclusive. Potency is the fitted concentration of half-maximal effect.

SMILES	PKM2 act	Rango complex inh	Rango release inh	Tb PGK inh	ELG1 DNA repair	Tb PFK inh	ELG1 FLuc counter	Cell viab unstim	FLuc biochem	others
CC(C)C(=O)SCCCCCCC(=O)Nc1nc(-c2ccccc2)cs1	·	·	·	·	·	·	·	-4.1%	·
COCCCN(C(=O)c1cc2c(s1)CCC2)c1c(N)n(Cc2ccccc2)c(=O)[nH]c1=O	13.5%	-1.9%	-14.6%	-6.8%	-1.4%	2.8%	·	·	·
COc1ccc(NC(=O)CSc2nnc(C)n2C2CC2)cc1S(=O)(=O)N1CCOCC1	·	0.0%	2.3%	-2.5%	3.3%	3.5%	·	·	·
CN(CC(=O)NCCc1ccc(S(N)(=O)=O)cc1)CC(=O)Nc1cccc(F)c1	·	5.7%	-2.3%	5.2%	17.6%	-3.7%	·	·	·
Cn1c(C(=O)N2CCCC2)cc2c(=O)n(C)c3ccccc3c21	-20.7%	-3.9%	6.1%	-3.0%	-14.1%	1.4%	·	·	·
C=CCc1c(OC(C)=O)c2ccccc2n(C)c1=O	-16.2%	-2.0%	-6.6%	-0.2%	3.26µM*	-0.6%	·	?	·	ELG1 Luc conf=?;ELG1 MMS Luc=7.05µM*;ELG1 5-FU=0.0%;ELG1 MMS viab=9.96µM*
O=C(C1CCN(c2nnc(N3CCCC3=O)s2)CC1)N1CCN(c2cccc(C(F)(F)F)c2)CC1	·	7.5%	8.0%	-4.7%	?	-11.9%	·	·	·
Cc1nn(C)c(C)c1NC(=O)c1cnn2c(C(F)F)cc(-c3ccccc3)nc12	-2.6%	·	·	·	4.1%	-0.4%	·	·	·
C=CC[C@H](CC(=O)N(CCO)Cc1ccccc1)C(=O)N[C@H](COC(=O)[C@@H](CC=C)CC(=O)OC(C)(C)C)Cc1ccccc1	·	-2.0%	0.8%	i	?	-2.9%	·	·	·
O=C(O)CCn1c(SCCc2ccccc2)nc2ccccc21	·	-1.3%	0.7%	-0.3%	·	·	·	·	·
COc1ccc(C(=O)N/N=C/c2cc(Br)ccc2O)cc1OC	-6.6%	?	?	-2.3%	2.06µM*	-7.7%	·	-12.9%	·	ELG1 Luc conf=3.97µM*;ELG1 MMS Luc=12.5µM*;ELG1 5-FU=19.2%;ELG1 MMS viab=15.8µM*
CC1CCCCC1NC(=O)CN1C(=O)NC(C)(c2ccc(OC(F)F)cc2)C1=O (stereo not drawn)	-6.7%	2.3%	-0.3%	-5.3%	-8.8%	1.4%	0.6%	2.4%	4.4%
O=C(CCCN1C(=O)/C(=C\c2cccc(Br)c2)SC1=S)Nc1cccnc1	22.3%	-0.2%	-2.4%	-14.1%	?	-1.9%	·	·	·
C[C@@H]1CC2[C@@H]3CCC4=CC(=O)C=C[C@]4(C)[C@@]3(F)[C@@H](O)C[C@]2(C)[C@@]1(O)C(=O)NCCCCCCOC[C@H]1O[C@@H](n2cnc3cc(Cl)c(Cl)cc32)[C@@H]2OC(C)(C)O[C@@H]21 (stereo partly drawn)	·	·	·	·	·	·	20.8%[92.2 µM]	-21.5%[92.2 µM]	-5.7%[115 µM]
COc1ccc(S(=O)(=O)N2CCCCCC2)cc1NC(=O)c1c2c(nc3ccccc13)CCN(Cc1ccccc1)C2	1.3%	?	-1.6%	-9.2%	?	2.4%	·	·	·
COc1ccc2cc(C[C@@H]3CC[C@@H](CO)O3)ccc2c1	·	0.3%	-2.9%	-7.0%	?	0.6%	·	-2.1%	·
CN(C(=O)CN1C(=O)c2ccccc2S1(=O)=O)C1CCCCC1	·	-1.2%	0.0%	-6.1%	?	0.0%	·	-2.1%	·
Cc1ccn2c(Nc3ccc4c(c3)OCO4)c(-c3ccc(C)o3)nc2c1	·	·	·	-0.6%	·	·	·	·	·
O=C(Nc1ccc(N2CCN(C(=O)c3ccco3)CC2)cc1)c1ccc([N+](=O)[O-])cc1Cl	10.2%	5.1%	-2.7%	-3.7%	4.61µM*	-2.6%	·	?	·	ELG1 Luc conf=6.28µM*;ELG1 MMS Luc=7.05µM*;ELG1 5-FU=?;ELG1 MMS viab=?
CN(C)c1cccc(C(=O)NNC(=O)CN2C(=O)C3CC=CCC3C2=O)c1 (stereo not drawn)	·	0.3%	-21.3%	1.3%	?	3.8%	·	-14.3%	·
O=C(c1cnn2c(C(F)(F)F)cc(-c3ccccc3)nc12)N1CCCCC1c1cccnc1 (stereo not drawn)	1.4%	1.6%	1.6%	-0.1%	?	1.1%	·	·	·
O=C(CSc1ccc2nnc(-c3cccc(F)c3)n2n1)N1CCCc2ccccc21	-11.1%	0.7%	6.3%	-10.4%	11.6µM*	-3.6%	-4.7%	-4.7%	-1.1%	ELG1 Luc conf=14.1µM*;ELG1 MMS Luc=?;ELG1 5-FU=9.7%;ELG1 MMS viab=5.7%
